# Test results reported in the supplement of paper PMC8728848.
# About 410 targets per protein were measured; listed, in parts, are those with the strongest signals and a random draw of the rest.
# B1: SspB A3vp1 (Streptococcus gordonii), Q54186 (protein)
# chain: MTNEADYQAKLAAYQTELARVQKANADAKATYEKAVEDNKAKNAAIKAENEEIKQRNAVAKTDYEAKLAKYEADLAKYKKEFAAYTAALAEAESKKKQDGYLSEPRSQSLNFKSEPNAIRTIDSSVHQYGQQELDALVKSWGISPTNPDRKKSRAYSYFNAINSNNTYAKLVLEKDKPVDVTYTGLKNSSFNGKKISKVVYTYTLKETGFNDGTKMTMFASSDPTVTAWYNDYFTSTNINVKVKFYDEEGQLMNLTGGLVNFSSLNRGNGSGAIDKDAIESVRNFNGRYIPISGSSIKIHENNSAYADSSNAEKSLGARWNTSEWDTTSSPNNWYGAIVGEITQSEISFNMASSKSGNIWFAFNSNINAIGVPTKPVAPTAPTQPMYETEKPLEPAPVAPSYENEPTPPVKTPDQPEPSKPAAALEHHHHHH
# Tests used:
# Assay in all cases: glycan array binding signal (z-score within array); higher = stronger binding
# Details in all cases: glycan notation: IUPAC condensed, linker removed
# [1] = target: Fuc(a1-2)Gal(b1-3)GlcNAc(b1-2)Man(a1-3)[Fuc(a1-2)Gal(b1-3)GlcNAc(b1-2)Man(a1-6)]Man(b1-4)GlcNAc(b1-4)GlcNAc
# In short: (§1)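 Glycan array binding is given as a within-array Z-score, which can be read as non-binding when negative. The arrays, 3228 of them, came from the Consortium for Functional Glycomics database and were retained only where the protein sequence was available. Z-scores were averaged across arrays of the same protein sequence at different concentrations or buffers and across linkers.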
# [2] = target: Fuc(a1-2)Gal(b1-4)GlcNAc(b1-2)Man(a1-3)[Fuc(a1-2)Gal(b1-4)GlcNAc(b1-2)Man(a1-6)]Man(b1-4)GlcNAc(b1-4)[Fuc(a1-6)]GlcNAc
# In short: as §1
# [3] = target: Fuc(a1-2)[Gal(a1-3)]Gal(b1-3)GlcNAc(b1-3)GalNAc
# In short: as §1
# [4] = target: Fuc(a1-2)[GalNAc(a1-3)]Gal(b1-4)GlcNAc
# In short: as §1
# [5] = target: Fuc(a1-2)[GalNAc(a1-3)]Gal(b1-4)GlcNAc(b1-2)Man(a1-3)[Fuc(a1-2)[GalNAc(a1-3)]Gal(b1-4)GlcNAc(b1-2)Man(a1-6)]Man(b1-4)GlcNAc(b1-4)[Fuc(a1-6)]GlcNAc
# In short: as §1
# [6] = target: Fuc(a1-2)[GalNAc(a1-3)]Gal(b1-4)[Fuc(a1-3)]GlcNAc(b1-3)GalNAc
# In short: as §1
# [7] = target: Fuc(a1-2)[GalNAc(b1-3)]Gal
# In short: as §1
# [8] = target: Fuc(a1-3)[Gal(b1-4)]GlcNAc(b1-2)Man(a1-3)[Fuc(a1-3)[Gal(b1-4)]GlcNAc(b1-2)Man(a1-6)]Man(b1-4)GlcNAc(b1-4)GlcNAc
# In short: as §1
# [9] = target: Gal(a1-3)Gal(b1-4)GlcNAc(b1-2)Man(a1-3)[Gal(a1-3)Gal(b1-4)GlcNAc(b1-2)Man(a1-6)]Man(b1-4)GlcNAc(b1-4)GlcNAc
# In short: as §1
# [10] = target: Gal(a1-3)Gal(b1-4)GlcNAc(b1-6)GalNAc
# In short: as §1
# [11] = target: Gal(a1-3)GalNAc
# In short: as §1
# [12] = target: Gal(a1-4)Gal(b1-4)GlcNAc
# In short: as §1
# [13] = target: Gal(b1-3)GlcNAc
# In short: as §1
# [14] = target: Gal(b1-3)GlcNAc(b1-2)[Gal(b1-3)GlcNAc(b1-6)]Man(a1-6)[Gal(b1-3)GlcNAc(b1-2)Man(a1-3)]Man(b1-4)GlcNAc(b1-4)GlcNAc
# In short: as §1
# [15] = target: Gal(b1-3)GlcNAc(b1-6)[Gal(b1-3)]GalNAc
# In short: as §1
# [16] = target: Gal(b1-3)[Fuc(a1-4)]GlcNAc(b1-2)Man(a1-3)[Gal(b1-3)[Fuc(a1-4)]GlcNAc(b1-2)Man(a1-6)]Man(b1-4)GlcNAc(b1-4)[Fuc(a1-6)]GlcNAc
# In short: as §1
# [17] = target: Gal(b1-3)[Neu5Ac(a2-6)]GlcNAc(b1-4)Gal(b1-4)Glc
# In short: as §1
# [18] = target: Gal(b1-4)Gal
# In short: as §1
# [19] = target: Gal(b1-4)GlcNAc(a1-6)Gal(b1-4)GlcNAc
# In short: as §1
# [20] = target: Gal(b1-4)GlcNAc(b1-2)Man(a1-3)Man(b1-4)GlcNAc(b1-4)GlcNAc
# In short: as §1
# [21] = target: Gal(b1-4)GlcNAc(b1-2)Man(a1-3)[Gal(b1-4)GlcNAc(b1-2)Man(a1-6)][Gal(b1-4)GlcNAc(b1-4)]Man(b1-4)GlcNAc(b1-4)[Fuc(a1-6)]GlcNAc
# In short: as §1
# [22] = target: Gal(b1-4)GlcNAc(b1-2)[Gal(b1-4)GlcNAc(b1-6)]Man(a1-6)[GlcNAc(b1-4)][Gal(b1-4)GlcNAc(b1-2)Man(a1-3)]Man(b1-4)GlcNAc(b1-4)GlcNAc
# In short: as §1
# [23] = target: Gal(b1-4)GlcNAc(b1-3)Gal(b1-4)GlcNAc(b1-2)[Gal(b1-4)GlcNAc(b1-3)Gal(b1-4)GlcNAc(b1-6)]Man(a1-6)[Gal(b1-4)GlcNAc(b1-3)Gal(b1-4)GlcNAc(b1-2)Man(a1-3)]Man(b1-4)GlcNAc(b1-4)GlcNAc
# In short: as §1
# [24] = target: Gal(b1-4)GlcNAc(b1-3)Gal(b1-4)GlcNAc(b1-2)[Gal(b1-4)GlcNAc(b1-3)Gal(b1-4)GlcNAc(b1-6)]Man(a1-6)[Gal(b1-4)GlcNAc(b1-3)Gal(b1-4)GlcNAc(b1-2)Man(a1-3)]Man(b1-4)GlcNAc(b1-4)[Fuc(a1-6)]GlcNAc
# In short: as §1
# [25] = target: Gal(b1-4)GlcNAc(b1-3)Gal(b1-4)GlcNAc(b1-3)Gal(b1-4)GlcNAc(b1-2)Man(a1-3)[Gal(b1-4)GlcNAc(b1-3)Gal(b1-4)GlcNAc(b1-3)Gal(b1-4)GlcNAc(b1-2)Man(a1-6)]Man(b1-4)GlcNAc(b1-4)[Fuc(a1-6)]GlcNAc
# In short: as §1
# [26] = target: Gal(b1-4)GlcNAc(b1-3)Gal(b1-4)GlcNAc(b1-3)Gal(b1-4)GlcNAc(b1-3)Gal(b1-4)GlcNAc(b1-2)Man(a1-3)[Gal(b1-4)GlcNAc(b1-3)Gal(b1-4)GlcNAc(b1-3)Gal(b1-4)GlcNAc(b1-3)Gal(b1-4)GlcNAc(b1-2)Man(a1-6)]Man(b1-4)GlcNAc(b1-4)GlcNAc
# In short: as §1
# [27] = target: Gal(b1-4)GlcNAc(b1-3)Gal(b1-4)GlcNAc(b1-3)Gal(b1-4)GlcNAc(b1-3)Gal(b1-4)GlcNAc(b1-3)Gal(b1-4)GlcNAc(b1-2)Man(a1-3)[Gal(b1-4)GlcNAc(b1-3)Gal(b1-4)GlcNAc(b1-3)Gal(b1-4)GlcNAc(b1-3)Gal(b1-4)GlcNAc(b1-3)Gal(b1-4)GlcNAc(b1-2)Man(a1-6)]Man(b1-4)GlcNAc(b1-4)GlcNAc
# In short: as §1
# [28] = target: Gal(b1-4)GlcNAc(b1-3)Gal(b1-4)GlcNAc(b1-3)Gal(b1-4)GlcNAc(b1-3)Gal(b1-4)GlcNAc(b1-3)Gal(b1-4)GlcNAc(b1-2)Man(a1-3)[Gal(b1-4)GlcNAc(b1-3)Gal(b1-4)GlcNAc(b1-3)Gal(b1-4)GlcNAc(b1-3)Gal(b1-4)GlcNAc(b1-3)Gal(b1-4)GlcNAc(b1-2)Man(a1-6)]Man(b1-4)GlcNAc(b1-4)[Fuc(a1-6)]GlcNAc
# In short: as §1
# [29] = target: Gal(b1-4)GlcNAc(b1-3)Gal(b1-4)GlcNAc(b1-6)[Gal(b1-3)]GalNAc
# In short: as §1
# [30] = target: Gal(b1-4)GlcNAc(b1-6)[Gal(b1-3)]GalNAc
# In short: as §1
binder,measurement,setting,value
B1,glycan array binding signal (z-score),[1],6.26
same,glycan array binding signal (z-score),[2],-0.372
same,glycan array binding signal (z-score),[3],0.099
same,glycan array binding signal (z-score),[4],-0.651
same,glycan array binding signal (z-score),[5],0.127
same,glycan array binding signal (z-score),[6],3.5
same,glycan array binding signal (z-score),[7],-1.11
same,glycan array binding signal (z-score),[8],0.062
same,glycan array binding signal (z-score),[9],1.84
same,glycan array binding signal (z-score),[10],-0.506
same,glycan array binding signal (z-score),[11],-0.575
same,glycan array binding signal (z-score),[12],0.692
same,glycan array binding signal (z-score),[13],-0.432
same,glycan array binding signal (z-score),[14],1.46
same,glycan array binding signal (z-score),[15],0.011
same,glycan array binding signal (z-score),[16],0.75
same,glycan array binding signal (z-score),[17],-0.063
same,glycan array binding signal (z-score),[18],-0.088
same,glycan array binding signal (z-score),[19],-0.728
same,glycan array binding signal (z-score),[20],-0.334
same,glycan array binding signal (z-score),[21],3.03
same,glycan array binding signal (z-score),[22],0.194
same,glycan array binding signal (z-score),[23],3.16
same,glycan array binding signal (z-score),[24],3.01
same,glycan array binding signal (z-score),[25],3.73
same,glycan array binding signal (z-score),[26],3.61
same,glycan array binding signal (z-score),[27],3.36
same,glycan array binding signal (z-score),[28],3.38
same,glycan array binding signal (z-score),[29],2.1
same,glycan array binding signal (z-score),[30],0.609
